Among all 350,000 compounds or so, about 9,900 (2.8%) were called active. Inconclusive results (about 15%) are left out. The sample holds actives, similar compounds and a random draw of the others, so the mix is not that of the screen. A number with no mark means an inactive call. Calls come from the whole dose curve; as a rule, active = well fitted activation curve with a large enough effect; inconclusive = small, poorly fitted or top-dose-only effect; inactive = no such curve, though single readings can be large or run the other way.
Assay: A quantitative high throughput screen for small molecules that induce DNA re-replication in MCF 10a normal breast cells. For activity, positive = re-replication: % of control where 0% means no effect. Note: nearly all actives have a fitted effect of over 50% in size.
Conditions: MCF 10A DNA re-replication, Hoechst nuclear intensity, 48 h; series mostly up to 46.1 µM; activity, positive = re-replication: at the top concentration
Potency is the fitted concentration of half-maximal effect.

Row | SMILES | activity, positive = re-replication [%] | Potency
1 | COc1ccc(Cc2nnc(N/N=C/c3ccccc3O)[nH]c2=O)cc1OC | – | 10.3 µM (active)
2 | O=C1CCC/C=C/C[C@@H](CC(=O)N(CCO)Cc2ccccc2)C(=O)NC[C@H](c2ccccc2)O1 | -4.51 | –
3 | CCOC(=O)c1c(CN(C)C)n(-c2ccccc2)c2cc(Br)c(O)cc12 | 8.71 | –
4 | CCCCN1CC(CO)Oc2cccc(F)c2S1(=O)=O (stereo not drawn) | -9.57 | –
5 | CCOc1ccccc1Nc1nnc(SCc2ccc(C(=O)OC)o2)s1 | – | 18.4 µM (active)
6 | O=C(Nc1ccccc1)c1ccc(NC(=O)c2cccs2)cc1 | 1.8 | –
7 | CCc1ccc(CNC(=O)C2CC(=O)N(CCc3ccc(C)cc3)C2)cc1 (stereo not drawn) | -6.43 | –
8 | O=S(=O)([N-]c1nc2ccccc2nc1-[n+]1ccc(Cc2ccccc2)cc1)c1ccc(Br)s1 | – | 9.2 µM (active)
9 | Cc1ccc(-c2nn(-c3ccccc3)cc2/C=C2\SC(=S)N(CCCCCC(=O)O)C2=O)o1 | – | 18.4 µM (active)
10 | OCC[C@H]1C[C@@H](O)[C@H](O)[C@]2(OCCCc3ccccc32)O1 | 7.29 | –
11 | CCc1nnc(NC(=O)c2sc3nc(C)cc(COC)c3c2N)s1 | 12.4 | –
12 | CC(C)(C)c1cnnn1-c1ccc([N+](=O)[O-])cc1 | 17 | –
13 | CC(C)OC(=O)c1ccc(NCc2cc(O)ccc2O)cc1Cl | – | 1.64 µM (active)
14 | Cc1cn(C2CC(O)C(CO)O2)c(=O)n(CCCc2ccccc2)c1=O (stereo not drawn) | -6.86 | –
15 | O=C(N[C@@H](Cc1ccccc1)C(=O)OCc1ccccc1)c1nc[nH]c1C(=O)N[C@@H](Cc1ccccc1)C(=O)OCc1ccccc1 | 16.7 | –
16 | COC(=O)[C@]1(Cc2ccccc2)N[C@H](CN(C)S(=O)(=O)c2ccc(F)cc2)[C@@H]2C(=O)N(Cc3ccccc3)C(=O)[C@@H]21 | 4.15 | –
17 | COc1ccc(CCNC(=O)COC(=O)c2cc(=O)c3ccccc3o2)cc1 | -1.05 | –
18 | COc1cccc(NC(=O)COc2cccnc2[N+](=O)[O-])c1 | -7.21 | –
19 | Cn1c(CC(=O)NNC(=O)c2ccccc2F)nc2ccccc21 | -2.71 | –
20 | O=C(CCCOc1ccccc1)NNC(=O)c1ccc(Cl)cc1 | -2.69 | –
21 | Cc1ccccc1NC(=O)CSC(=O)c1ccccc1 | 17.3 | –
22 | Cc1nnc(N/N=C/c2cccs2)[nH]c1=O | -2.78 | –
23 | Cc1ccc2cc(/C=N/NC(=O)[C@@H]3CCCN3)c(Cl)nc2c1 | 5.15 | –
24 | CCC1([N+](=O)[O-])COC(c2ccc(C(C)C)cc2)OC1 (stereo not drawn) | 1.18 | –
25 | COc1ccc(-c2nnc(SC(C)C(=O)NC3CC3)o2)cc1 (stereo not drawn) | 11.4 | –
26 | O=C(Cc1nn[nH]n1)NCCC1=CCCCC1 | 0.509 | –

Row | SMILES | activity, positive = re-replication [%] | Potency
27 | CCOC(=O)C1=C(C)NC(=O)NC1c1ccccc1 (stereo not drawn) | -2.24 | –
28 | CS(=O)(=O)c1ccc(C(=O)NNC(=O)c2cccs2)cc1 | -4.4 | –
29 | CC(=O)Oc1ccc(OC(C)=O)c2c1C1C=CC2CC1 | – | 10.3 µM (active)
30 | O=S(=O)(NCc1ccccn1)c1ccc(F)cc1 | -2.88 | –
31 | COc1ccc(CN(C)C(=O)Cc2c[nH]c3ccccc23)c(OC)c1OC | 0.353 | –
32 | CN1CCN(S(=O)(=O)c2ccc(N3CCN(c4ccccc4O)CC3)c([N+](=O)[O-])c2)CC1 | 2.95 | –
33 | Cc1cc(=O)n2[nH]c(-c3cccc(Cl)c3)cc2n1 | 4.55 | –
34 | Cc1cc(C)n2nc(C(=O)Nc3cccc(S(=O)(=O)N4CCOCC4)c3)nc2n1 | -16.6 | –
35 | O=C(COC(=O)c1c(Cl)cccc1Cl)Nc1cccc(S(=O)(=O)NC2=NCCCCC2)c1 | 3.95 | –
36 | COC(=O)c1ccc(CNC(=O)c2ccc(S(=O)(=O)N3CCCCCC3)cc2)cc1 | 3.13 | –
37 | CCC1(C)Cc2c(sc3nc(SC)[nH]c(=O)c23)CO1 (stereo not drawn) | -1.6 | –
38 | CCOc1cc(/C=C(\C#N)c2nc(-c3cccs3)c(NC(C)=O)s2)ccc1O | – | 5.8 µM (active)
39 | O=C(CS(=O)(=O)c1cn(Cc2cccc(F)c2)c2ccccc12)N1CCCCC1 | -1.38 | –
40 | O=C(Nc1ccccc1)Oc1cccc2cccnc12 | – | 4.11 µM (active)
41 | CSc1c(SCc2ccccc2)cnn(Cc2ccccc2)c1=O | – | 18.4 µM (active)
42 | COc1cc(NC(=O)c2[nH]cnc2C(N)=O)cc(C(=O)Nc2cccc(C(F)(F)F)c2)c1 | – | 7.31 µM (active)
43 | Cc1ccc(CNC(=O)COc2ccc(S(=O)(=O)NC(C)C)cc2)cc1 | 6.62 | –
44 | CN(CC(=O)NCCc1ccc(F)cc1)CC(=O)Nc1ccc(F)c(F)c1F | 2.2 | –
45 | COc1ccc2nc(N3CCCC(O)C3)c(C#N)cc2c1 (stereo not drawn) | 6.88 | –
46 | CCC1S/C(=N/N=C/c2ccco2)NC1=O (stereo not drawn) | 4.53 | –
47 | CN1C(=O)c2ccc(NC(=O)c3c(F)c(F)c(F)c(F)c3F)cc2C1=O | 5.85 | –
48 | CC[C@@H](C)[C@@H]1CN([C@@H](C)CN2CCC[C@H]2CN2C(N)=NC[C@H]2C(C)C)C(=N)N1CCc1ccc(Cl)c(Cl)c1 | -21.4 | –
49 | O=C(COC(=O)COc1ccccc1F)Nc1cccc(S(=O)(=O)N2CCCCC2)c1 | -4.89 | –
50 | CCN(CC)c1ccc(/C=N/Nc2nc(C)cc(=O)[nH]2)cc1 | 8.42 | –
51 | O=C(c1ccccc1)c1ccc(OCC(O)CN2CCCC2)cc1 (stereo not drawn) | 0.887 | –
52 | COc1cc(/C=N/NC(=O)Nc2ccccc2)ccc1OCCOc1ccccc1C | – | 1.16 µM (active)

Row | SMILES | activity, positive = re-replication [%] | Potency
53 | CC(C)Sc1nnc([C@H](Cc2ccccc2)NC(=O)OC(C)(C)C)o1 | -5.09 | –
54 | O=C(OCc1cc(=O)n2ccsc2n1)C1(c2ccc(Cl)cc2)CC1 | 3.97 | –
55 | CC1CCCCC12NC(=O)N(CC(=O)N1CCN(c3ccccc3)CC1)C2=O (stereo not drawn) | 0.565 | –
56 | CCCn1nc(NS(=O)(=O)c2ccc(F)cc2)c2cc3ccccc3nc21 | -1.72 | –
57 | O=Cc1c(N2CCN(c3cccc(Cl)c3)CC2)nc2ccccn2c1=O | 11.1 | –
58 | CC(CC(=O)O)C(=O)c1ccc(Cl)c([N+](=O)[O-])c1 (stereo not drawn) | 3.61 | –
59 | Cc1nc2ccc(NC(=O)C3CCCCC3)cc2s1 | -6.42 | –
60 | Cc1cccn2c(=O)c3cc(C#N)c(=O)n(CCCN4CCOCC4)c3nc12 | – | 18.4 µM (active)
61 | O=C(COC(=O)COc1cc(Cl)c(Cl)cc1Cl)NC1CC1 | 1.27 | –
62 | O=C(Nc1nnc(CCc2ccccc2)s1)C1CCCO1 (stereo not drawn) | -6.69 | –
63 | CC(C)N(C(=O)c1ccc(-c2ccccc2F)cc1)C(C)C | -4.52 | –
64 | CCC(C)C(N=C1NS(=O)(=O)c2ccccc21)C(=O)N1CCC(C)CC1 (stereo not drawn) | 11.9 | –
65 | CCOC(=O)c1sc(NC(=O)COc2ncnc3ccccc23)c(C(=O)OCC)c1C | 25.7 | –
66 | CCN1CCN(c2cc3nc(C)n(Cc4ccccc4)c(=O)c3cc2NC(=O)c2ccccc2F)CC1 | – | 18.4 µM (active)
67 | Cc1ccccc1C1CC(c2cccs2)=NN1S(C)(=O)=O (stereo not drawn) | -23.5 | –
68 | O=C(Cc1ccc(Cl)cc1)c1ccccc1 | 2.06 | –
69 | CC(NC(=O)c1ccccc1)C(=O)Nc1ccccc1 (stereo not drawn) | -2.99 | –
70 | O=C(Nc1cccc(Br)c1)c1ccc2snnc2c1 | 8.15 | –
71 | O=C(N/N=C\c1cccnc1)c1cc(-c2ccccc2)nc2c(Cl)cccc12 | – | 7.31 µM (active)
72 | Nc1ccccc1SCc1cc([N+](=O)[O-])cc2c1OCOC2 | 10.5 | –
73 | CCc1ccc(C(=O)OCC(=O)Nc2cccc(S(=O)(=O)NC3=NCCCCC3)c2)cc1 | -9.03 | –
74 | O=c1ccn([C@@H]2O[C@H](CNS(=O)(=O)c3cc4ccccc4s3)[C@@H](O)[C@H]2O)c(=O)[nH]1 | -3.12 | –
75 | CCOc1cc(N2CCOCC2)c(OCC)cc1NC(=O)c1cc(C)nc2ccccc12 | 4.26 | –
76 | COc1ccc(-c2nc3c(s2)CCc2onc(-c4ccc(OC)cc4)c2-3)cc1 | – | 4.11 µM (active)
77 | COc1ccc(CCN2CC(C(=O)OCC(=O)NCc3ccccc3Cl)CC2=O)cc1OC (stereo not drawn) | 9.97 | –
78 | CN(C)CCCNC(=O)/C=C/c1ccc(OCc2c(F)cccc2Cl)cc1 | – | 23.1 µM (active)

Row | SMILES | activity, positive = re-replication [%] | Potency
79 | NS(=O)(=O)c1ccc(CCNC(=O)c2ccc(Cl)c(S(=O)(=O)N3CCCCCC3)c2)cc1 | 20.2 | –
80 | Cc1nnc(SCC(=O)N2CCN(c3ccccc3)CC2)n1-c1ccccc1 | 8.74 | –
81 | CC(C)(C)OC(=O)N(Cc1ccccc1)Cc1ccc(OCc2cccc(NC(=O)c3ccccc3)c2)cc1 | 14.3 | –
82 | CCOc1ccccc1/C=N/Nc1nc2ccccc2o1 | 1.17 | –
83 | O=c1c2ccccc2ncn1CCc1ccncc1 | -0.822 | –
84 | CCC1(C)Cc2c(sc3nc4n(c(=O)c23)CCCS4)CO1 (stereo not drawn) | 9.25 | –
85 | COc1ccc(-c2n[nH]c(C)c2-c2ccccc2OC)c(O)c1 | 8.35 | –
86 | CCOC(=O)C1CCN(C(=O)c2cccc(S(=O)(=O)N(CC)c3ccccc3)c2)CC1 | 3.93 | –
87 | Cc1ccc(C)c(NC(=O)C(c2ccccc2)N2CCN(CC(=O)NC3CC3)CC2)c1 (stereo not drawn) | -1.84 | –
88 | COc1ccc(C)cc1S(=O)(=O)N1CCN(S(=O)(=O)c2cc(C(=O)O)ccc2C)CC1 | 5.98 | –
89 | O=C(O[C@@H]1[C@H](Cc2ccccc2)NS(=O)(=O)[C@H]2C[C@@H]3C=C[C@]12O3)c1ccccc1Br | -7.18 | –
90 | COc1ccc([C@H]2CC(=O)C=C(c3ccc(CO)cc3)C2)cc1 | 1 | –
91 | COc1ccc(/C=C(\C#N)c2c[nH]c3ccccc23)cc1 | – | 13 µM (active)
92 | Cc1ccc(N2C(=O)N3[C@@H]4c5ccccc5OC[C@@H]4[C@@H](c4ccccc4)[C@@]3(C)C2=O)cc1 | 4.75 | –
93 | O=C(CN1C(=O)COc2ccccc21)Nc1ccc(F)cc1 | – | 20.6 µM (active)
94 | O=C(NCc1ccccc1)C1=C[C@@H](c2ccccc2)C[C@@H](OCCCCO)O1 | – | 16.4 µM (active)
95 | COc1cc(/C=N/Nc2ccc(C)cc2)cc(Br)c1O | – | 25.9 µM (active)
96 | COc1ccc(C(=O)OC(C)C(=O)NC2CCCC2)cc1S(=O)(=O)N1CCOCC1 (stereo not drawn) | -5.65 | –
97 | O=C(COC(=O)c1ccc(Br)o1)NC12CC3CC(CC(C3)C1)C2 | 2.1 | –
98 | CC(=O)Nc1ccc(-c2cn3cccnc3n2)cc1 | 11.3 | –
99 | COc1ccc(S(=O)(=O)N2CCC(C(=O)NCc3ccco3)CC2)cc1C | -0.313 | –
100 | CCn1c(=S)[nH]c2sc3c(c2c1=O)CCCCC3 | 7.93 | –
101 | Nc1cc(N)nc(SCC(=O)Nc2cccc(S(=O)(=O)N3CCCCC3)c2)n1 | -1.51 | –
102 | Cn1c(Cc2cccc3ccccc23)nnc1SCC(=O)N1CCN(c2cccc(Cl)c2)CC1 | – | 13 µM (active)
103 | CN(CC(=O)Nc1ccc(OC(F)F)cc1)S(=O)(=O)/C=C/c1ccccc1 | -0.819 | –

From PubChem BioAssay AID624296 (National Center for Advancing Translational Sciences (NCATS), 2012)
